For 40 compounds, Potency results are on record in PubChem BioAssay (NCATS).

The structures appear in SMILES notation. Inconclusive results are not listed. Entries that show only a call come without a potency. Calls of active or inactive are those of the source. The call rests on the fitted dose curve; in most records, active means well fitted inhibition curve with a large enough effect; inconclusive means small, poorly fitted or top-dose-only effect; inactive means no such curve, though single readings can be large or run the other way.
Potency means the concentration at half of the fitted maximal effect.

Cytochrome P450 2C19 (Homo sapiens), sequence (P33261 whole entry, looked up): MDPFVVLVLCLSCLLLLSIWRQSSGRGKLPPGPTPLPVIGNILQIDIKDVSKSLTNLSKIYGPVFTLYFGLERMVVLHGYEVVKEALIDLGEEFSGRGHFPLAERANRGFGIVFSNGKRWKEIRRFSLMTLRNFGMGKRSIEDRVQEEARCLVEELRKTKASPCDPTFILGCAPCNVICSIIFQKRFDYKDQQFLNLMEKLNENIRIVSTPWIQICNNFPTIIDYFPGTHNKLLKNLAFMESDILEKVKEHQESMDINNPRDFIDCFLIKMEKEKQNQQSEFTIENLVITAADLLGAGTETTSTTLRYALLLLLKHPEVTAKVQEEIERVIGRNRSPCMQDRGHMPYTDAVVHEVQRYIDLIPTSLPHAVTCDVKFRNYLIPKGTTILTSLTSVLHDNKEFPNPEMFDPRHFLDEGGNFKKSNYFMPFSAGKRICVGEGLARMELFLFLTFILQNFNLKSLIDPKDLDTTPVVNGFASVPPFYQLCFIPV

This experiment has as its target Cytochrome P450 2C19 (Homo sapiens) (UniProt P33261). Kind of experiment: qHTS Assay for Inhibitors and Substrates of Cytochrome P450 2C19 (AID 899). Further: nearly all actives have a fitted effect of over 60% in size. Conditions: recombinant CYP2C19, luciferin-H EGE luminescence; series mostly up to 57.1 µM. The procedure: NIH Molecular Libraries Screening Centers Network [MLSCN]
NIH Chemical Genomics Center [NCGC]
The P450 gene superfamily is involved in the metabolism and clearance of xenobiotics. This assay used human CYP2C19 to measure the hydroxylation of ethylene glycol ester of 6' deoxyluciferin (Luciferin-H EGE; […]) to luciferin. The luciferin is then measured by luminescence after the addition of a luciferase detection reagent. Luciferin-H EGE concentration in the assay was equal to its KM for CYP2C19. Inhibitors and some substrates limit the production of luciferin, and decrease measured luminescence.
NCGC Assay Protocol Summary:
Two uL of enzyme and substrate mix (final concentrations: 5nM CYP2C19, 10uM Luciferin-H EGE, 50mM KPO4) were dispensed into a white, solid bottom 1536-well microtiter plate. 23nL of compound was transferred by a pin tool. The plate was incubated at 37C for 10 min. Two uL of an NADPH regeneration solution (Promega supplied reagent) was dispensed and the reaction was allowed to continue for 60 min at 37C. Then the reaction was stopped by reconstituted luciferin detection buffer. After another 20 min of incubation the plate was read on the ViewLux (Perkin Elmer) at 60 sec exposure and 2x2 binning. This protocol was carried out with Promega-Glo reagents and further information can be found at http://www.promega.com/tbs/tb325/tb325.pdf. Data were normalized to the to AC100 inhibition (57uM ketoconazole).
Keywords: P450, CYP2C19, Luciferase, MLSMR, MLSCN, NIH Roadmap, qHTS, NCGC
For the compound `NCCC[C@@H](CC(=O)N[C@@H]1CCCC[C@H]1C(=O)N[C@H](CC(=O)N[C@@H](CCC(=O)O)CC(=O)O)Cc1c[nH]c2ccccc12)NC(=O)C[C@H](CO)NC(=O)[C@@H]1CNCC[C@H]1N`, the Potency entry was “inactive”. With `CC1=CC(=O)CC(C)(C)[C@@]1(O)/C=C\C(C)=C\C(=O)O` the entry was “inactive”; with `CC1(C)CCC[C@@]2(C)[C@@H]1CC[C@]1(C)OC(=O)C[C@@H]21`, 15.8 µM (active); with `CC(=O)OC[C@@H]1O[C@@H](Oc2cc(OC(C)=O)c3c(=O)cc(-c4ccc(OC(C)=O)c(OC(C)=O)c4)oc3c2)[C@H](OC(C)=O)[C@H](OC(C)=O)[C@@H]1OC(C)=O`, “inactive”. With `NCCC[C@@H](CC(=O)N[C@@H]1CCNC[C@H]1C(=O)N[C@H](CC(=O)N[C@@H](CCC(=O)O)CC(=O)O)Cc1c[nH]c2ccccc12)NC(=O)C[C@H](Cc1ccccc1)NC(=O)[C@@H]1CNCC[C@H]1N` the entry was “inactive”. The figure for `CCCC/C=C/C(NC(=O)c1ccccc1)c1ccccc1` (stereo not given) is 7.94 µM (active); for `C[C@@H](C(=O)NCCF)[C@H]1C[C@]1(C)[C@H](NC(=O)OCc1ccccc1)c1ccccc1` it is 1.26 µM (active); for `COC(=O)[C@@]1(Cc2ccccc2)[C@H]2c3cc(C(=O)N4CCCC4)n(Cc4ccc(O)c(OC)c4)c3C[C@H]2CN1C(=O)c1ccccc1` it is 0.501 µM (active). As for `COc1cc(O)c2c(=O)cc(-c3ccccc3)oc2c1`, the Potency is 0.398 µM (active). With `C[C@@H]1O[C@@H](OC[C@@H]2O[C@@H](Oc3c(-c4ccc(O)c(O)c4)oc4cc(O)cc(O)c4c3=O)[C@H](O)[C@H](O)[C@@H]2O)[C@H](O)[C@H](O)[C@@H]1O` the entry was “inactive”; with `CC(C)C[C@@H](CC(=O)N[C@@H](CCC(=O)O)CC(=O)O)NC(=O)[C@@H]1CCCC[C@H]1NC(=O)C[C@H](CCCN)NC(=O)C[C@H](Cc1ccccc1)NC(=O)[C@@H]1CCCC[C@H]1N`, “inactive”; with `CCCc1cc2c(n1CCc1ccc(Cl)cc1)C(C)C1CN(C(=O)c3ccccc3)C(C)(C(=O)OC)C21` (stereo not given), 6.31 µM (active).

On to `O[C@@H]1CC[C@H]2Cc3ccccc3N=C21`, for which the Potency result is “inactive”.

Regarding `O=c1cc(-c2ccccc2O)oc2cc(O)cc(O)c12`, the Potency is 3.98 µM (active).

Turning to `COc1cc(-c2cc(=O)c3ccccc3o2)ccc1O`, the Potency is 6.31 µM (active). The entry for `CCCCCCN(C(=O)CCCCCN1C(=O)NC(c2ccc(-c3ccccc3)cc2)C(C(=O)OCc2ccccc2)=C1C)C(C(=O)NCCCC)c1ccc(OCC(=O)OC)c(C(=O)OC)c1` (stereo not given) is “inactive”; for `COC(=O)[C@@]1(Cc2ccccc2)[C@H]2c3cc(C(=O)N4CCCC4)n(Cc4ccsc4Br)c3C[C@H]2CN1C(=O)c1ccccc1` it is 2.51 µM (active). With `COc1cc2c(cc1OC)C(=O)N(C)CC2` the entry was “inactive”.

As for `CCC/C=C(\CCC)C(NS(=O)(=O)c1ccc(Cl)cc1)c1ccccc1` (stereo not given), the Potency was 0.398 µM (active). The entry for `NCCC[C@@H](CC(=O)N[C@@H]1CCCC[C@H]1C(=O)N[C@H](CC(=O)N[C@@H](CCC(=O)O)CC(=O)O)Cc1ccccc1)NC(=O)C[C@H](CO)NC(=O)[C@@H]1CNCC[C@H]1N` is “inactive”; for `CCCC[C@@H]1C[C@H]1C(NC(=O)c1ccco1)c1ccc(Cl)cc1` (stereo not given in full) it is 0.316 µM (active); for `CC1(C)[C@@H](O)CC[C@@]2(C)[C@H]1CC[C@]1(C)[C@H]2C(=O)C=C2[C@@H]3C[C@@](C)(C(=O)O)CC[C@]3(C)CC[C@@]21C` it is “inactive”. The entry for `CC[C@H]1C2=C3C(CC[C@H]4C(OC)OC[C@](C)([C@@H]34)N(C(=O)OC(C)(C)C)C2)C(CO)C1CO` (stereo not given in full) is “inactive”; for `NCCC[C@@H](CC(=O)N[C@@H]1CCCC[C@H]1C(=O)N[C@H](CC(=O)N[C@@H](CCC(=O)O)CC(=O)O)Cc1c[nH]c2ccccc12)NC(=O)C[C@H](Cc1ccccc1)NC(=O)[C@@H]1CCCC[C@H]1N` it is “inactive”; for `CC(C)C[C@@H](CC(=O)N[C@@H](CCC(=O)O)CC(=O)O)NC(=O)[C@@H]1CNCC[C@H]1NC(=O)C[C@H](CCCN)NC(=O)C[C@H](Cc1c[nH]c2ccccc12)NC(=O)[C@@H]1CNCC[C@H]1N` it is “inactive”. The entry for `CC(C)[C@@H](CC(=O)N[C@@H]1CCCC[C@H]1C(=O)N[C@H](CC(=O)N[C@@H](CCC(=O)O)CC(=O)O)Cc1c[nH]c2ccccc12)NC(=O)C[C@H](Cc1c[nH]c2ccccc12)NC(=O)[C@@H]1CNCC[C@H]1N` is “inactive”; for `CC(C)C[C@@H](CC(=O)N[C@@H](CCCN)CC(=O)N[C@@H]1CCNC[C@H]1C(=O)N[C@H](CC(=O)N[C@@H](CCC(=O)O)CC(=O)O)CC(C)C)NC(=O)[C@@H]1CCCC[C@H]1N` it is 15.8 µM (active); for `CCC[C@@H]1C[C@@]1(CCC)C(NC(=O)c1ccco1)c1ccc(Cl)cc1` (stereo not given in full) it is 3.16 µM (active). Take `CC(C)C[C@@H](CC(=O)N[C@@H](CCC(=O)O)CC(=O)O)NC(=O)[C@@H]1CNCC[C@H]1NC(=O)C[C@@H](NC(=O)C[C@H](Cc1ccccc1)NC(=O)[C@@H]1CCCC[C@H]1N)C(C)C`: the Potency entry is “inactive”. As for `CC(C)C[C@@H](CC(=O)N[C@@H](CCC(=O)O)CC(=O)O)NC(=O)[C@@H]1CCCC[C@H]1NC(=O)C[C@@H](NC(=O)C[C@H](Cc1c[nH]c2ccccc12)NC(=O)[C@@H]1CCCC[C@H]1N)C(C)C`, the Potency entry is “inactive”. With `C[C@@H](C(=O)Nc1ccc2ccccc2c1)[C@H]1C[C@]1(C)[C@H](NS(=O)(=O)c1ccc2ccccc2c1)c1ccccc1` the figure was 0.251 µM (active); with `CC(=O)Oc1cc(OC(C)=O)c2c(=O)cc(-c3ccc(OC(C)=O)c(OC(C)=O)c3)oc2c1`, “inactive”. The figure for `CCC/C=C(\CCC)C(NS(=O)(=O)c1ccc(C(F)(F)F)cc1)c1ccccc1` (stereo not given) is 0.398 µM (active). The figure for `COC(=O)[C@@]1(Cc2ccccc2)[C@H]2c3cc(C(=O)N4CCCC4)n(Cc4ccc(C)o4)c3C[C@H]2CN1C(=O)c1ccccc1` is 2.51 µM (active). Take `C#CCN1C(C)=C(C(=O)OC)[C@@H](c2cccc([N+](=O)[O-])c2)C(C(=O)OCC)=C1C`: the Potency was 5.01 µM (active). The entry for `O=c1ccn([C@H]2O[C@H](CO)[C@@H](O)[C@@H]2O)c(=O)[nH]1` is “inactive”; for `C[C@@H](C(=O)NCc1ccccn1)[C@@H]1C[C@@]1(C)[C@@H](NC(=O)OCc1ccccc1)c1ccccc1` it is 2.51 µM (active); for `COc1cc(/C=C\C(=O)CC(=O)/C=C\c2ccc(O)c(OC)c2)ccc1O` it is 2.51 µM (active). With `CCC/C=C(\CCC)C(NP(=O)(c1ccccc1)c1ccccc1)c1ccc(-c2ccccc2)cc1` (stereo not given) the figure was 7.94 µM (active).

In the case of `CC(C)C[C@@H](CC(=O)N[C@@H](CCC(=O)O)CC(=O)O)NC(=O)[C@@H]1CNCC[C@H]1NC(=O)C[C@@H](NC(=O)C[C@H](CO)NC(=O)[C@@H]1CNCC[C@H]1N)C(C)C`, the Potency result is “inactive”.
